Reference: PubChem BioAssay
For part of these data: Potency and affinity values are given separately. The source made the active and inactive calls.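 How the source made its calls, unless noted: active means primary screen hit whose calcium fluorescence ratio, in both repeats, exceeds the weak agonist control mean by 3 SD; inactive means the rest.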

Experiments:
[1] = tested on: TRPC4 beta (transient receptor potential cation channel C4), mouse; assay: activators of mouse TRPC4 channel, confirmation, cell-based, Fluo4 calcium, HEK293 TRPC4beta/mu-opioid, duplicates, 10 µM (AID 2426;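 active means fluorescence ratio normalized to control raised more than 50% in primary screen plus both repeat runs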); details: Fluo4 calcium fluorescence, at 10 µM; hits give high values
[2] = tested on: transient receptor potential cation channel C4 beta (TRPC4), mouse; assay: activators of mouse TRPC4 channel, confirmation, cell-based, second round, Fluo4, HEK293 TRPC4beta/mu-opioid, 1 µM (AID 2461;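 active means primary screen active and over 50% activation in each of two duplicate runs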); details: Fluo4 calcium fluorescence, at 1 µM; hits give high values
[3] = tested on: TRPC4 (transient receptor potential cation channel C4 beta), mouse; assay: positive allosteric modulators of mouse TRPC4, confirmation, cell-based, second round, Fluo-4, HEK293 TRPC4beta/mu-opioid, 1 µM (AID 2554;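 active means primary screen hit whose fluorescence ratio, in both repeats, exceeds the weak agonist control mean by 3 SD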); details: DAMGO EC20, Fluo-4 calcium flux, at 1 µM; hits give high values
[4] = tested on: TRPC4 beta (transient receptor potential cation channel C4), mouse; assay: positive allosteric modulators of mouse TRPC4, confirmation, cell-based, Fluo-4, HEK293 TRPC4beta/mu-opioid (AID 2555); details: DAMGO EC20, Fluo-4 calcium flux, at 10 µM; hits give high values
[5] = target: Short transient receptor potential channel 4 (Mus musculus) (UniProt Q9QUQ5); assay: inhibitors of mouse TRPC4 channel, confirmation, cell-based, Fluo4, HEK293 TRPC4beta/mu-opioid (AID 2636;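 active means calcium signal cut by more than 3 SD below the full-agonist control yet still positive, in both repeats and the earlier primary screen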); details: DAMGO, Fluo4 calcium flux, at 10 µM; hits give high values
[6] = target: Short transient receptor potential channel 4 (Mus musculus) (UniProt Q9QUQ5); assay: inhibitors of mouse TRPC4 channel, confirmation, cell-based, second round, Fluo4, HEK293 TRPC4beta/mu-opioid, 1 µM (AID 2637;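 active means calcium signal ratio cut to more than 3 SD under the fully stimulated control mean yet still positive, in both repeats and the primary screen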); details: Fluo4 calcium flux, DAMGO, at 1 µM; hits give high values
[7] = target: Short transient receptor potential channel 4 (Mus musculus) (UniProt Q9QUQ5); assay: mouse TRPC4 channel activators, dose response, cell-based, HEK293 TRPC4/mu-opioid, Fluo-4 calcium (AID 434937;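 active means primary screen activator hit with a dose response curve and TRPC4 channel activation at any tested dose; inactive means no activation, no dose response, or not a primary hit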)
[8] = target: Short transient receptor potential channel 4 (Mus musculus) (UniProt Q9QUQ5); assay: TRPC4 positive allosteric modulators, dose response, cell-based, HEK293 TRPC4/mu-opioid, Fluo-4 calcium, EC20 DAMGO (AID 434941;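 active means earlier screen potentiator hit that boosts the TRPC4 ion channel at some dose, with a dose response; inactive means no potentiation, no dose response, or not a prior hit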;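 further: calcium entry triggered by an EC20 dose of DAMGO at the co-expressed mu-opioid receptor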)
[9] = target: Short transient receptor potential channel 4 (Mus musculus) (UniProt Q9QUQ5); assay: mouse TRPC4 channel inhibitors, dose response, cell-based, HEK293 TRPC4/mu-opioid, Fluo-4 calcium (AID 434942;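 active means primary screen inhibitor hit that blocks the TRPC4 channel at some tested dose, yielding a dose curve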)
[10] = target: Short transient receptor potential channel 6 (Mus musculus) (UniProt Q61143); assay: inhibition of mouse TRPC6 channel, confirmation, selectivity assay for TRPC4 inhibitor project, cell-based, HEK293, membrane potential dye, duplicate (AID 434948;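 active means active in primary screen and both duplicates, each dropping signal beyond three positive-control SD with fluorescence still positive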); details: HEK293 TRPC6, membrane potential dye fluorescence, at 10 µM, stimulated with maximal-effect acetylcholine; hits give high values
[11] = target: Short transient receptor potential channel 6 (Mus musculus) (UniProt Q61143); assay: activation of mouse TRPC6 channel, confirmation, selectivity assay for TRPC4 activator project, cell-based, HEK293, membrane potential dye, duplicate (AID 434950;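 active means membrane potential signal rise above negative control mean plus 3 SD in both duplicates, also active in the earlier TRPC4 screen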;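 on activation: 0% = buffer only wells and 100% = acetylcholine maximal-effect wells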); details: HEK293 TRPC6, membrane potential fluorescence, at 10 µM; hits give high values
[12] = target: Short transient receptor potential channel 6 (Mus musculus) (UniProt Q61143); assay: TRPC6 potentiation by TRPC4 potentiator hits, confirmation, selectivity assay for TRPC4 potentiator project, HEK293 cells, membrane potential dye, duplicate (AID 434952;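 active means compound raising the membrane signal above positive-control mean plus 3 SD in both repeats, and a primary screen hit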); details: HEK293 TRPC6, membrane potential dye fluorescence, at 10 µM, maximal acetylcholine added after compound; hits give high values
[13] = target: Short transient receptor potential channel 4 (Mus musculus) (UniProt Q9QUQ5); assay: calcium flux activators in TRPC4/5HT1a cells, counter-screen for TRPC4 activator project, cell-based, second counter screen, HEK293 TRPC4/5HT1a, Fluo-4 (AID 434977;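 active means calcium signal rise above buffer-control mean plus 5 SD in both duplicates, and also a hit in the primary screen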;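 on activation: plate controls were assay buffer for no effect and maximal serotonin response for full effect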); details: Fluo-4 calcium flux, at 10 µM; hits give high values
[14] = calcium flux inhibitors in TRPC4/5HT1a cells, confirmation, counter-screen for TRPC4 inhibitor project, cell-based, second counter screen, HEK293 TRPC4/5HT1a, Fluo-4 (AID 434978;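 active means primary screen active whose calcium signal fell more than 3 SD beyond the full-serotonin control mean in both duplicate plates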;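 on outcome: serotonin given first at submaximal then at maximal dose after compound preincubation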); details: Fluo-4 calcium flux, at 10 µM, serotonin added to trigger calcium flux; hits give high values
[15] = tested on: TRPC4 (mouse), co-expressed with 5HT1a in HEK293; assay: calcium flux potentiators in TRPC4/5HT1a cells, confirmation, counter-screen for TRPC4 potentiator project, cell-based, second counter screen, HEK293 TRPC4/5HT1a, Fluo-4 (AID 434979;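 active means signal rise over 3 SD above mean of control wells given weak agonist, in both repeats and first screen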); details: Fluo-4 calcium flux, at 10 µM, serotonin added at its EC20 dose; hits give high values
[16] = calcium flux activation in mu-opioid HEK293 cells, confirmation, counter-screen for TRPC4 activator project, cell-based, HEK293 mu-opioid receptor line (AID 449723;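 active means hit in primary screen, with calcium signal over 5 SD above buffer well mean in both duplicates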;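 further: counter screen cells carry the mu-opioid receptor alone and lack TRPC4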); details: Fluo-4 calcium fluorescence, at 10 µM; hits give high values
[17] = calcium flux enhancement in mu-opioid HEK293 cells, confirmation, counter-screen for TRPC4 allosteric potentiator project, cell-based, HEK293 mu-opioid receptor line (AID 449724;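 active means calcium signal rise more than 3 SD above the low-dose agonist control mean, in both duplicate plates and the primary screen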); details: Fluo-4 calcium flux, at 10 µM, compound added before EC20 DAMGO stimulus; hits give high values

Sequence of Short transient receptor potential channel 6 (Mus musculus) (Q61143 whole entry, looked up): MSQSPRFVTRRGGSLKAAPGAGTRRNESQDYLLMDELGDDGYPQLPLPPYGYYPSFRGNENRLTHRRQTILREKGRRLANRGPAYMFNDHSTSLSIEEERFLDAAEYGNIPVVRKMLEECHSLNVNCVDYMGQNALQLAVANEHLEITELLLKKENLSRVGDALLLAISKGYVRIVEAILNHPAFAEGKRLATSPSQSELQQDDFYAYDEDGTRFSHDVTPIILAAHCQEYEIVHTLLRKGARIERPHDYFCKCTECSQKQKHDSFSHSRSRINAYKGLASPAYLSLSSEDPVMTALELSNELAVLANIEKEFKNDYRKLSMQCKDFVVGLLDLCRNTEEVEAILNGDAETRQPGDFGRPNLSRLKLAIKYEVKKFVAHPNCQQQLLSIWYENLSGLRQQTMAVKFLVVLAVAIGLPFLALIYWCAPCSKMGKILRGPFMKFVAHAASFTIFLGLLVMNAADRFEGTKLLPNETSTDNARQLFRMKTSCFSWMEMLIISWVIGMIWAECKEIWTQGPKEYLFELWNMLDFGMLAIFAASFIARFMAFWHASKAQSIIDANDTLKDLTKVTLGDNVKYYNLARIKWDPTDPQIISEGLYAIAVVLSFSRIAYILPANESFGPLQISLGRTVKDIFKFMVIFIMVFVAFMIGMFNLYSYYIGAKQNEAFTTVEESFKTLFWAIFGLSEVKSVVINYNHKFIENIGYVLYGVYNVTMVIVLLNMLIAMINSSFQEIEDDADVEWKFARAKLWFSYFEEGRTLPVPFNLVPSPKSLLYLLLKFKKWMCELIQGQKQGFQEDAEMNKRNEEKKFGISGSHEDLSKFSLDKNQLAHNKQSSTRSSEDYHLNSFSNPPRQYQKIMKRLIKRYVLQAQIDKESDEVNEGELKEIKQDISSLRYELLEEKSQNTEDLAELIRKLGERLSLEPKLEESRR
Sequence of Short transient receptor potential channel 4 (Mus musculus) (Q9QUQ5 whole entry, looked up): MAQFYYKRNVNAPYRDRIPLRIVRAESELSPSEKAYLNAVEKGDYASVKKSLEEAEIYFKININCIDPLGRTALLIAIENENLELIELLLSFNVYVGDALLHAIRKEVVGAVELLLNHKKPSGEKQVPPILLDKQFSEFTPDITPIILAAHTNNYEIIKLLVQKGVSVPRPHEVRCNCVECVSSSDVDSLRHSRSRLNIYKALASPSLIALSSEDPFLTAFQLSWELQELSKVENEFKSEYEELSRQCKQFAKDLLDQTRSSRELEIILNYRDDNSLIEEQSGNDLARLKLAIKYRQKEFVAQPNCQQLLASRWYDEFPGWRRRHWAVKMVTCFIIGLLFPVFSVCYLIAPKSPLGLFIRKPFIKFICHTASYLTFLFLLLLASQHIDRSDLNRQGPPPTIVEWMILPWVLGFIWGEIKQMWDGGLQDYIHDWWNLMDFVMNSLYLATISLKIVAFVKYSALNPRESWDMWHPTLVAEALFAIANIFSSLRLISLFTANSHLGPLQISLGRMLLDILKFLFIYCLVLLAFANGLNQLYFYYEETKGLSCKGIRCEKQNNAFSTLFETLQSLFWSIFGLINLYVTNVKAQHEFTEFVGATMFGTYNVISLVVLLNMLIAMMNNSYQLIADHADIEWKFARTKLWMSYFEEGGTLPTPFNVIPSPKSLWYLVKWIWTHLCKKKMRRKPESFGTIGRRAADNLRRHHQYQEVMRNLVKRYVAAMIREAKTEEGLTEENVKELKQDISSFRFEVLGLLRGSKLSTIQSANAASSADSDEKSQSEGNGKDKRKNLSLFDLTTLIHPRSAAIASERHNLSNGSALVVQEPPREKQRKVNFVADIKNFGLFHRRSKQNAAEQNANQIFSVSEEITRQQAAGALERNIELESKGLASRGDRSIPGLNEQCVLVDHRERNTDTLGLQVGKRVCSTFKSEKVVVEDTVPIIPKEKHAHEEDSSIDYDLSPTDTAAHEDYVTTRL

O=c1c2ccccc2nc(COc2ccccc2)n1/N=C/c1cc([N+](=O)[O-])ccc1O
inactive: outcome [1] | outcome [2] | outcome [5] | outcome [6] | outcome [7] | outcome [8] | outcome [9] | outcome [10] | outcome [11] | outcome [12] | outcome [13] | outcome [14] | outcome [16] | outcome [17]
active: potentiation [3] 11% | potentiation [4] 23% | potentiation [15] 10.5%

CCOc1cc(N(CC)CC)ccc1/C=C(/C#N)c1nc2ccccc2[nH]1
inactive: outcome [1] | outcome [2] | outcome [3] | outcome [4] | outcome [5] | outcome [6] | outcome [7] | outcome [8] | outcome [9] | outcome [10] | outcome [12] | outcome [14] | outcome [15] | outcome [17]
active: activation [11] 86% | activation [13] 16.9% | activation [16] 31.5%

COc1cccc(Oc2cncnc2-c2ccc(OC)cc2O)c1
inactive: outcome [1] | outcome [2] | outcome [3] | outcome [4] | outcome [5] | outcome [6] | outcome [7] | outcome [8] | outcome [9] | outcome [10] | outcome [11] | outcome [12] | outcome [13] | outcome [14] | outcome [15] | outcome [16] | outcome [17]

Clc1ccc(OCCCc2nc(-c3ccncc3)no2)c(Cl)c1
active: inhibition [5] 91% | inhibition [14] 30.7%
inactive: outcome [1] | outcome [2] | outcome [3] | outcome [4] | outcome [6] | outcome [7] | outcome [8] | outcome [9] | outcome [10] | outcome [11] | outcome [12] | outcome [13] | outcome [15] | outcome [16] | outcome [17]

COc1ccccc1N1CCN(Cc2cc(=O)c(OCC(=O)NC3CCCC3)co2)CC1
inactive: outcome [1] | outcome [2] | outcome [3] | outcome [4] | outcome [5] | outcome [6] | outcome [7] | outcome [8] | outcome [9] | outcome [10] | outcome [11] | outcome [12] | outcome [13] | outcome [14] | outcome [15] | outcome [16] | outcome [17]

CC(=O)Nc1nc2ccc(S(=O)(=O)N3CCCCC3)cc2s1
inactive: outcome [1] | outcome [2] | outcome [3] | outcome [4] | outcome [5] | outcome [6] | outcome [7] | outcome [8] | outcome [9] | outcome [10] | outcome [11] | outcome [12] | outcome [13] | outcome [14] | outcome [15] | outcome [16] | outcome [17]

Oc1c(Br)cc(Br)c(/C=N/n2c(-c3ccccc3)n[nH]c2=S)c1Br
inactive: outcome [1] | outcome [2] | outcome [3] | outcome [5] | outcome [6] | outcome [7] | outcome [8] | outcome [9] | outcome [10] | outcome [11] | outcome [12] | outcome [13] | outcome [14] | outcome [15] | outcome [16] | outcome [17]
active: potentiation [4] 18%

Cc1cccc(NC(=O)CNC(=O)CN2C(=O)NC3(CCCCC3C)C2=O)c1C (stereo not given)
inactive: outcome [1] | outcome [2] | outcome [3] | outcome [4] | outcome [5] | outcome [6] | outcome [7] | outcome [8] | outcome [9] | outcome [10] | outcome [11] | outcome [12] | outcome [13] | outcome [14] | outcome [15] | outcome [16] | outcome [17]

COc1ccc(CC2(CO)CCN(C/C=C/c3ccccc3OC)CC2)cc1
active: inhibition [5] 79% | inhibition [14] 33.5%
inactive: outcome [1] | outcome [2] | outcome [3] | outcome [4] | outcome [6] | outcome [7] | outcome [8] | outcome [9] | outcome [10] | outcome [11] | outcome [12] | outcome [13] | outcome [15] | outcome [16] | outcome [17]

CC(=O)Nc1ccc(CN2CCCC(CO)(Cc3ccccc3C)C2)cc1 (stereo not given)
inactive: outcome [1] | outcome [2] | outcome [3] | outcome [4] | outcome [5] | outcome [6] | outcome [7] | outcome [8] | outcome [9] | outcome [10] | outcome [11] | outcome [12] | outcome [13] | outcome [14] | outcome [15] | outcome [16] | outcome [17]

CCOCCCn1c(=S)[nH]c2cc(C(=O)NCCCN(CC)CC)ccc2c1=O
inactive: outcome [1] | outcome [2] | outcome [5] | outcome [6] | outcome [7] | outcome [8] | outcome [9] | outcome [10] | outcome [11] | outcome [12] | outcome [13] | outcome [14] | outcome [16] | outcome [17]
active: potentiation [3] 18% | potentiation [4] 10% | potentiation [15] 16.1%

CN(C)c1ccc(NC(=O)C2C3C=CC(C3)C2C(=O)O)cc1 (stereo not given)
inactive: outcome [1] | outcome [2] | outcome [3] | outcome [4] | outcome [5] | outcome [6] | outcome [7] | outcome [8] | outcome [9] | outcome [10] | outcome [11] | outcome [12] | outcome [13] | outcome [14] | outcome [15] | outcome [16] | outcome [17]

CC(C)CCc1noc(CN2CCN(c3ccc(Cl)cn3)CC2)n1
inactive: outcome [1] | outcome [2] | outcome [3] | outcome [4] | outcome [5] | outcome [6] | outcome [7] | outcome [8] | outcome [9] | outcome [10] | outcome [11] | outcome [12] | outcome [13] | outcome [14] | outcome [15] | outcome [16] | outcome [17]

CCOC(=O)c1c(-c2ccc(OC)cc2)oc2ccc(O)cc12
inactive: outcome [1] | outcome [2] | outcome [3] | outcome [4] | outcome [5] | outcome [6] | outcome [7] | outcome [8] | outcome [9] | outcome [10] | outcome [11] | outcome [12] | outcome [13] | outcome [14] | outcome [15] | outcome [16] | outcome [17]

Cc1cc(SCC(=O)c2cccc([N+](=O)[O-])c2)nc(=O)[nH]1
active: potentiation [4] 23% | potentiation [15] 57.9%
inactive: outcome [1] | outcome [2] | outcome [3] | outcome [5] | outcome [6] | outcome [7] | outcome [8] | outcome [9] | outcome [10] | outcome [11] | outcome [12] | outcome [13] | outcome [14] | outcome [16] | outcome [17]
